# Bioassay records: PubChem BioAssay, several laboratories
# TLR4 MyD88 comp – inhibitors of human TLR4-MyD88 binding | inhibition, % at 8.4 µM | 0.18% of 200,000 active | O00206+Q99836 | HeLa CL3-4 TLR4/MyD88 BLA complementation, FRET ratio; in the data active = inhibition above about 25%;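 also: 0% = vehicle and 100% = reference inhibitor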
# Myeloid diff 2 – myeloid differentiation induction | ER-HoxA9 myeloid progenitors, lysozyme-GFP differentiation, flow cytometry | calls only at 10 µM | 1% of 360,000 active | AID 624256;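 active = normalized GFP-positive differentiation at or above the plate's own cutoff, the solvent-only control mean plus 3 SD; inconclusive = no clear call, values can overlap the other calls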;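 also: cells exposed to compound for four days before flow analysis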
# NOD2 RIPK2 PPI – blocks binding of human NOD2 to RIPK2; O43353; CHO BLA complementation NOD2-RIPK2, CCF4 ratio; inhibition, % at 4.98 µM; 0.38% of 360,000 active; in the data active = inhibition above about 21%;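 also: 0% = vehicle only and 100% = reference blocker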
# TLR9-MyD88 inh – inhibitors of human TLR9-MyD88 binding. Q9NR96+Q99836. CHO BLA complementation TLR9-MyD88, CCF4 FRET ratio. inhibition, % at 4.98 µM. 0.21% of 340,000 active. AID 504734;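 active = inhibition above the mean over all tested compounds plus 3 SD, cut at about 21% in these data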;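 also: 0% = DMSO only wells and 100% = clavulanate BLA inhibitor control wells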
# An asterisk follows results filed as active; i = inactive; ? = inconclusive; . = not tested or not shown; + = active, no number; ! = a repeat was not active. This is a sample that favours compounds with a hit; in the whole collection about 1.5% have one here.
SMILES,TLR4 MyD88 comp,Myeloid diff 2,NOD2 RIPK2 PPI,TLR9-MyD88 inh
O=C1C=CC2=C3c4cc(O)c(O)cc4CC3(O)COC2=C1O (stereo not given),.,i,-7,-6
CC(=O)OCCN1c2ccccc2Sc2cnccc21,.,i,-12,-4
C/C(=N\Nc1nc(-c2ccccc2O)nc2ccccc12)c1ccccc1,14,i,7,12
CC(=Cc1ccccc1)C(=O)c1ccccc1,.,i,5,0
O=S(=O)(NCc1cn2ccsc2n1)c1ccc(Oc2ccccc2)cc1,3,+,14,1
CCN1CCN(c2cc(C)c3cc(NC(=S)N4CCOCC4)ccc3n2)CC1,7,i,2,4
COc1ccc(OC)c(-c2nn(-c3ccccc3)cc2C(=O)NC2(C)CCS(=O)(=O)C2)c1 (stereo not given),.,i,-5,5
O=C(CCc1nc2ccccc2c(=O)[nH]1)Nc1cc(Cl)ccc1N1CCCCC1,.,+,-5,-1
COc1cccc(Nc2nc(-c3sc(NC(=O)c4ccccc4)nc3C)cs2)c1,-4,+,-1,-4
COc1cc(/C=C(\C#N)c2nc3ccccc3o2)ccc1O,.,+,13,9
CCCCOC(=O)c1ccc(-c2ccc(/C=N/NC(=S)NCC)o2)cc1,-24,+,-12,-1
O=C(COc1ccccc1Cl)Nc1ccc(NC(=O)c2ccco2)cc1,.,i,-10,0
O=C(c1ccccc1F)N1CCCc2ccccc21,.,+,-2,0
CCCCn1c(N)c(N(Cc2ccccc2)C(=O)COc2ccccc2F)c(=O)[nH]c1=O,.,i,0,-1
CC1(C)CC(Cc2ccc(C(F)(F)F)cn2)N(C(=O)OC(C)(C)C)C1 (stereo not given),.,i,-5,.
Cc1ccnc(Nc2nc(-c3ccccc3)cs2)c1,.,i,-7,2
CC(C)c1nnc(NC(=O)CCC(=O)Nc2ccc(Cl)cc2)s1,.,i,-1,-11
Cc1ccc(S(=O)(=O)N(C)C[C@H]2Oc3ncc(Br)cc3C(=O)N([C@H](C)CO)C[C@@H]2C)cc1,.,i,-12,-9
O=c1cc(N2CCN(c3ccccc3)CC2)[nH]c(=O)n1Cc1ccc(F)cc1,-17,+,5,-9
CCN1/C(=C/C=C2/SC(=Nc3cccc4ncccc34)N(C)C2=O)Sc2ccccc21,.,+,-15,1
CCOc1ccc(-c2nc3n(c(=O)c2C#N)CCCS3)cc1,-2,+,7,0
CCCCN(C(=O)c1ccccc1Cl)C(CC(C)C)c1nc2ccccc2[nH]1 (stereo not given),.,i,6,.
CCC(=O)Nc1nc2n(n1)C(c1ccc(OC)cc1)C=C(c1ccccc1)N2 (stereo not given),14,.,.,.
CC(C)NC(=O)c1cc(C2CCCCN2C(=O)c2ccc(C#N)cc2)on1 (stereo not given),.,i,-8,.
COc1ccc(S(=O)(=O)Nc2ccc3c(c2)C(=O)N([C@@H](C)CO)C[C@@H](C)[C@H](CN(C)C(=O)CCCN(C)C)OCCCC[C@H](C)O3)cc1,.,i,-1,-1
SMILES,TLR4 MyD88 comp,Myeloid diff 2,NOD2 RIPK2 PPI,TLR9-MyD88 inh
CS(=O)(=O)Nc1cccc(-c2cc(NC=O)c3ncc(-c4ccc(F)c(Cl)c4)n3c2)c1,.,i,0,.
CCCCNC(=O)C1(C)CCCCN1C(=O)c1cc2ccccc2s1 (stereo not given),.,i,-8,.
COc1ccc2cc3cc(C(=O)N4CCCCC4C)oc3nc2c1 (stereo not given),.,+,-7,-1
Cc1ccccc1OCC(=O)Nc1ccccc1CO,-2,i,2,-1
O=c1c2ccccc2nc(CSc2nnnn2-c2ccccc2)n1-c1ccccc1Cl,10,i,-10,-2
Cc1cc(/C=N\NC(=O)CC(=O)NC2CCCCC2)c(C)n1-c1ccc(Cl)c(Cl)c1,1,+,-6,3
CCOc1ccc(C(=O)O[C@H]2[C@H](Cc3ccccc3)NS(=O)(=O)[C@H]3C[C@@H]4C=C[C@]23O4)cc1,.,+,5,5
COc1cccc(/C=C2\C(=O)C(=O)c3ccccc32)c1,-4,+,-7,5
CC(=O)N1CCc2cc(NC(=O)C3(C)CCN3Cc3ccc(C(C)C)cc3)ccc21 (stereo not given),.,i,4,.
O=C(c1ccc([N+](=O)[O-])s1)N1CCCc2ccccc21,.,+,-10,-1
CCN(CC)S(=O)(=O)c1cc(C(=O)c2nccn2C)ccc1Cl,4,+,-5,9
Cc1cc(C(=O)N/N=C/c2ccc([N+](=O)[O-])cc2)c2ccccc2n1,.,+,-5,0
COc1ccc(NS(=O)(=O)c2cc([N+](=O)[O-])ccc2N/N=C/c2c(C)[nH]c3ccccc23)cc1,.,+,5,1
O=C(NC(c1ccccc1)c1cnccn1)C1CCN(CCOc2ccc(Cl)cc2Cl)CC1 (stereo not given),.,i,-2,.
Cc1cc(Cl)c(C)c(S(=O)(=O)N2CCN(CC(=O)N3CCOCC3)CC2)c1Cl,.,+,-11,6
CCCCOc1ccc(S(=O)(=O)Nc2ccc(NC(C)=O)cc2)cc1,-1,+,1,8
COc1ccccc1N1C(C)=CC(=C(C#N)c2nc3ccccc3s2)C=C1C,17,+,4,14
C=CCNc1nc(NCc2ccc(N(C)C)cc2)c2sc(-c3ccccc3)cc2n1,.,+,10,.
Cc1cc(C(=O)C(C)OC(=O)c2ccc(NC(=O)CC#N)cc2)c(C)n1-c1ccccc1 (stereo not given),.,+,2,2
Fc1ccc(C2CCCCN2Cc2nc(CC3CC3)no2)cc1 (stereo not given),-18,i,2,-3
Cc1ccc(-n2c(O)c(C=Nc3ccccc3-c3n[nH]c(=S)[nH]c3=O)c3ccccc3c2=O)c(C)c1,-20,i,7,0
COC(=O)c1oc2ccc(OC)cc2c1N,3,+,5,9
Cc1cc(C)c2nc3nc(C)c(C)cc3c(N)c2c1,-6,+,-9,10
Cc1cc(NC(=O)CS(=O)(=O)c2cn(Cc3ccccc3Cl)c3ccccc23)no1,1,+,3,-7
COC(=O)Nc1ccc2c(c1)N(C(=O)CCN1CCOCC1)c1ccccc1S2,-16,i,-3,-9
SMILES,TLR4 MyD88 comp,Myeloid diff 2,NOD2 RIPK2 PPI,TLR9-MyD88 inh
Cc1ccc(OCC(O)Cn2c(=N)n(Cc3ccccc3)c3ccccc32)cc1 (stereo not given),16,+,18,0
O=C(NCCc1ccccc1)c1cc(S(=O)(=O)N2CCCCC2)c[nH]1,.,i,-8,.
COc1ccc([C@H]2CC(=O)C[C@@H](CCn3cc(C(C)C)nn3)O2)cc1,.,i,2,.
Cn1c(C(=O)NCCN2CCN(c3ccccc3F)CC2)cc2c(=O)n(C)c3ccccc3c21,-9,+,-12,2
O=C(CC1SC(N2CCCCC2)=NC1=O)Nc1ccc(C(=O)NCCc2ccc(F)cc2)cc1 (stereo not given),.,+,0,-5
CCOC1=C2[C@H](c3ccc(CC)cc3)N(S(=O)(=O)c3ccc(C)cc3)C[C@H]2C(C#N)(C#N)C(C#N)(C#N)C1,.,i,4,.
O=C(NCC(c1ccco1)N1CCCC1)c1ccc(Cl)c(S(=O)(=O)N2CCc3ccccc32)c1 (stereo not given),.,+,5,4
